Read-out in assay [1]: E-selectin (Homo sapiens) (UniProt P16581)
Briefly: BSK_IMphg_ESelectin: BioMAP Diversity Plus: IMphg Assay for Eselectin Biomarker Activity (AID 2284291). The note with it: primary human endothelial cells with macrophages. In outline: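 Human venular endothelial cell–macrophage co-culture, E-selectin measured by ELISA 24 h after chemical dosing. Signal fitted in the positive direction against DMSO as negative control and baseline.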

Assay [2] can be described thus: BSK_IMphg_SRB: Viability Assessment in the BioMAP Diversity Plus: IMphg Assay (AID 2284292).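 Also: measured one day after compound addition.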 The note with it: primary human endothelial cells with macrophages. In outline:
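Human venular endothelial cells with macrophages, 24 h after chemical dosing; total protein by 0.1% SRB staining after 10% TCA fixation, read at 560 nm. Positive-direction fitting versus DMSO baseline.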

Read-out in assay [3]: Macrophage colony-stimulating factor (MCSF), CSF1 (gene 1435)
Briefly: BSK_IMphg_MCSF: BioMAP Diversity Plus: IMphg Assay for Macrophage colony-stimulating factor (MCSF) Biomarker Activity (AID 2284293). The note with it: primary human endothelial cells with macrophages. In outline: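 Co-culture of human venular endothelial cells and macrophages, 24 hours of chemical exposure. M-CSF quantified by ELISA, with parallel SRB total-protein staining for cytotoxicity; activity fitted relative to DMSO.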

Read-out in assay [4]: Interleukin-10 (IL10), IL10 (gene 3586)
The experiment in a line: BSK_IMphg_IL10: BioMAP Diversity Plus: IMphg Assay for Interleukin-10 (IL10) Biomarker Activity (AID 2284294). The note with it: primary human endothelial cells with macrophages. In short, it runs like this: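 Human venular endothelial cells cocultured with macrophages, dosed 24 h; IL-10 measured by ELISA, activity relative to DMSO. Cytotoxicity assessed in parallel cultures by sulforhodamine B total-protein staining.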

A short description of assay [5]: BSK_IMphg_SRB.Mphg: Macrophage Viability Assessment in the BioMAP Diversity Plus: IMphg Assay (AID 2284295). The note with it: primary human endothelial cells with macrophages. In outline: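 Venular endothelial cells co-cultured with macrophages, read 24 h after dosing. Total protein measured by 0.1% SRB staining after 10% TCA fixation, absorbance at 560 nm. Fitted in positive direction against DMSO baseline.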

Read-out in assay [6]: Thrombomodulin, THBD (gene 7056)
Briefly: BSK_LPS_Thrombomodulin: BioMAP Diversity Plus: LPS Assay for Thrombomodulin Biomarker Activity (AID 2284296). The note with it: primary human HUVEC with PBMC. In short, it runs like this:
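Human umbilical vein endothelial cells co-cultured with PBMC and stimulated with LPS; cell-surface thrombomodulin measured by ELISA 24 hours after compound. Gain or loss versus DMSO; cytotoxicity checked by SRB staining in parallel cultures.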

Read-out in the next assay: CD69, CD69 (gene 969)
The experiment in a line: BSK_LPS_CD69: BioMAP Diversity Plus: LPS Assay for CD69 Biomarker Activity (AID 2284303). The note with it: primary human HUVEC with PBMC. In outline:
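Human umbilical vein endothelial cells co-cultured with PBMC under LPS stimulation, chemical exposure 24 h; cell-surface CD69 measured by ELISA and fitted in the positive direction versus DMSO.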

Assay [7] is described as follows: IUF_NPC2c_oligodendrocyte_migration_120hr: Leibniz Research Institute for Environmental Medicine (IUF) 120-hour Neural Progenitor Cell Migration Assay for Oligodendrocyte Migration (NPC2c) (AID 2284297). In short, it runs like this:
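Read-out is the mean distance of O4-positive oligodendrocytes from the sphere core edge at 120 h, normalized to radial glia migration and fitted in the gain direction against DMSO. Spheres of primary human neural progenitors differentiated on laminin under continuous compound exposure.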

Assay [8] is described as follows: IUF_NPC2a_radial_glia_migration_120hr: Leibniz Research Institute for Environmental Medicine (IUF) 120-hour Neural Progenitor Cell Migration Assay for Radial Glia Migration (NPC2a) (AID 2284298). In outline: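 Readout: distance in um from sphere core edge to migration-area edge, derived from Hoechst nuclei density with a threshold-defined polynomial boundary. Spheres: hNPC, GW 16-19, 0.3 mm, on PDL/laminin; exposure 5 days; DMSO is baseline.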

Assay [9] in a line: IUF_NPC2a_radial_glia_migration_72hr: Leibniz Research Institute for Environmental Medicine (IUF) 72-hour Neural Progenitor Cell Migration Assay for Radial Glia Migration (NPC2a) (AID 2284299). In short, it runs like this:
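Human fetal neural progenitor spheres (0.3 mm) plated on poly-D-lysine/laminin in N2 differentiation medium and exposed from day 0 at 7 concentrations; radial glia migration distance from sphere edge measured at 72 h on brightfield images, mean of four directions, vs DMSO.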

A short description of assay [10]: IUF_NPC2b_neuronal_migration_120hr: Leibniz Research Institute for Environmental Medicine (IUF) 120-hour Neural Progenitor Cell Migration Assay for Neuron Migration (NPC2b) (AID 2284300). In short, it runs like this:
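Read-out is mean distance from sphere edge to each TUBB3-positive neuron at 120 h, expressed relative to radial glia migration distance and to DMSO baseline. Single 0.3 mm human NPC spheres differentiated on laminin under continuous compound exposure.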

A short description of assay [11]: IUF_NPC3_neuronal_differentiation_120hr: Leibniz Research Institute for Environmental Medicine (IUF) 120-hour Neuronal Differentiation Assay (NPC3) (AID 2284301). In short, it runs like this: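 Primary human fetal neural progenitor spheres (GW 16-19, 0.3 mm) plated on poly-D-lysine/laminin in N2 medium, exposed from day 0 for 120 h with half-medium refresh at day 3. TUBB3+ cells as percent of Hoechst nuclei in migration area; DMSO baseline.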

Assay [12] is described as follows: IUF_NPC4_neurite_length_120hr: Leibniz Research Institute for Environmental Medicine (IUF) 120-hour Neuronal Morphology Assay for Neurite Length (NPC4) (AID 2284302). In outline:
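Human fetal cortex (GW 16-19) neural progenitor spheres, 0.3 mm, were plated on poly-D-lysine/laminin in N2 differentiation medium and exposed from day 0 for 120 h, half-feeding at day 3. Mean TUBB3+ neurite length (µm) came from skeletonized images, relative to DMSO.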

Assay [13] can be described thus: IUF_NPC5_oligodendrocyte_differentiation_120hr: Leibniz Research Institute for Environmental Medicine (IUF) 120-hour Oligodendrocyte Differentiation Assay (NPC5) (AID 2284304; active = hit-call score of the fitted dose curve at least 0.9, where 1 is the maximum;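 also: primary human fetal neural progenitor spheres plated to migrate and differentiate; share of O4-positive cells among Hoechst nuclei found by CNN image analysis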). In outline:
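Oligodendrocyte differentiation was scored after 120 h as the O4-positive share of Hoechst-stained nuclei across the neurosphere migration area, using a trained convolutional neural network on high-content fluorescence images. Human fetal neural progenitor spheres were dosed from day 0, normalised to DMSO.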

Assay [14] in a line: IUF_NPC4_neurite_area_120hr: Leibniz Research Institute for Environmental Medicine (IUF) 120-hour Neuronal Morphology Assay for Neurite Area (NPC4) (AID 2284305; active = hit-call score of the fitted dose curve at least 0.9, where 1 is the maximum). In short, it runs like this:
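Human fetal cortex-derived neural progenitor spheres (0.3 mm, GW 16-19) plated on poly-D-lysine/laminin in N2 differentiation medium and exposed from day 0 for 120 h across 7 concentrations plus solvent control. Neurite area is mean pixel area per TUBB3-positive neuron via skeletonization, analysed relative to DMSO.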

Assay [15] is described as follows: IUF_NPC2-5_cytotoxicity_72hr: Cytotoxicity Assessment at 72 hours in the Leibniz Research Institute for Environmental Medicine (IUF) Neural Progenitor Cell Migration and Differentiation Assay for Cytotoxicity (NPC2-5) (AID 2284306; active = hit-call score of the fitted dose curve at least 0.9, where 1 is the maximum;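 also: LDH release into supernatant measured by resorufin fluorescence marking membrane damage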). In outline: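 Human fetal (GW 16-19) neural progenitor spheres, 0.3 mm, plated on poly-D-lysine/laminin in N2 differentiation medium and exposed from day 0 to 7 concentrations plus solvent control (DMSO ≤0.1%). LDH-dependent resazurin-to-resorufin fluorescence in supernatant at 72 h.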

A short description of assay [16]: IUF_NPC2-5_cytotoxicity_120hr: Cytotoxicity Assessment at 120 hours in the Leibniz Research Institute for Environmental Medicine (IUF) Neural Progenitor Cell Migration and Differentiation Assay (NPC2-5) (AID 2284307; active = hit-call score of the fitted dose curve at least 0.9, where 1 is the maximum;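 as to AC50: LDH released into supernatant as membrane damage marker via resorufin fluorescence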). In short, it runs like this: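 Sphere plating starts differentiation and exposure together at day 0. Compound solution is half-replaced on day 3. At 120 h, medium supernatant is taken for an LDH membrane-integrity read based on resazurin reduction to resorufin fluorescence.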

The nature of assay [17]: IUF_NPC2-5_cell_number_120hr: Cell Number Assessment at 120 hours in the Leibniz Research Institute for Environmental Medicine (IUF) Neural Progenitor Cell Migration and Differentiation Assay (NPC2-5) (AID 2284308).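 Also: count of Hoechst-stained nuclei in migration zone around plated human neural progenitor spheres.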 In short, it runs like this: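 hNPC spheres, one per well, PDL/laminin, N2 medium, 37C, 5% CO2. Dosing day 0 → half-medium change with fresh compound day 3 → fix 120 h. Readout: Hoechst+ nuclei count, migration area; 7 concentrations plus solvent control.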

Assay [18] is described as follows: VALA_TUBHUV_Agonist_CellCount: Viability Assessment in the VALA Sciences human Umbilical Vein Endothelial Tubule Formation (TUBHUV) Agonism Assay (AID 2284309; active = hit-call score of the fitted dose curve at least 0.9, where 1 is the maximum). In outline: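 HUVEC co-cultured 1:3 with HDF for 3 days in 10 ng/ml VEGF, then compounds added in VEGF medium for a further 3 days (72 h). Nuclear-stain/CD31 imaging cell count. Positive-direction fit versus 0.1% DMSO vehicle.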

Assay [19] is described as follows: VALA_TUBHUV_Antagonist_CellCount: Viability Assessment in the VALA Sciences human Umbilical Vein Endothelial Tubule Formation (TUBHUV) Antagonism Assay (AID 2284310; active = hit-call score of the fitted dose curve at least 0.9, where 1 is the maximum). In short, it runs like this: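 HUVEC co-cultured with HDF (1:3) 3 days in 10 ng/ml VEGF, then 3 days with compounds in VEGF medium. Fixed, nuclear stain and CD31 immunofluorescence, imaged; cell counts fitted versus 0.1% DMSO, loss of signal read as lower viability.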

Molecules are shown by their SMILES. Values joined by “and” are separate entries in the source; they are usually repeats but may differ in a detail not shown here. Equal entries are not always repeated. Records with an inconclusive call do not appear. Some structures have more than one record in an assay (separate samples or runs), and their calls can disagree. Active and inactive are the calls of the source. The calls were made as follows, unless noted: active = hit-call score of the fitted dose curve at least 0.9, where 1 is the maximum; inactive = score below 0.9.

Chain of E-selectin (Homo sapiens) (P16581 whole entry, looked up): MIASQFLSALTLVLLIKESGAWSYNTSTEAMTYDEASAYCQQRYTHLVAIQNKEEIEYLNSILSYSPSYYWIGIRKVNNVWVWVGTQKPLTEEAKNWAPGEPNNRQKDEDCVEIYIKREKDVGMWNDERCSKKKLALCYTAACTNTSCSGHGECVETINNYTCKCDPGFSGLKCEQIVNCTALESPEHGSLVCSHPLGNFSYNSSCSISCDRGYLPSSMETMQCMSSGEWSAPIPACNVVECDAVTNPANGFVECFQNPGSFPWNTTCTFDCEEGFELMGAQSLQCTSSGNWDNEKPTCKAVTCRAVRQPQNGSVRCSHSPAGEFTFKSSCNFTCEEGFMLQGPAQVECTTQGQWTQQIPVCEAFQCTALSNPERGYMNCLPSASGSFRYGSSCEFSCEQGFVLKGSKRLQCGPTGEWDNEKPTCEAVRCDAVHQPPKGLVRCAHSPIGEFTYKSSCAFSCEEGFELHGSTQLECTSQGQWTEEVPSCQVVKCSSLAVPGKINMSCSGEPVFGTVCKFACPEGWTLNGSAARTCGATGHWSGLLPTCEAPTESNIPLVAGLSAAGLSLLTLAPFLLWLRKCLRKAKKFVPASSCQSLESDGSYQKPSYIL

What is called AC50 is the midpoint of the concentration-response curve, whichever way the signal moves. In the case of `C=CC(=O)OCC(F)(F)C(F)F`, the AC50 in assay [1] is 44.6 µM (active); in assay [4], 43.4 µM (active) and 39.2 µM (active); in [6], 30 µM (active) and 39 µM (active); with CD69, CD69 (gene 969) it was 43.8 µM (active). The outcome in [1] is “inactive”; in assay [2], “inactive”; in assay [3], “inactive”; in assay [5], “inactive”; with CD69, CD69 (gene 969) it was “inactive”.

Turning to `CCCCC(CC)COP(=O)(Oc1ccccc1)Oc1ccccc1` (stereo not drawn), the outcome in assay [7], in [8], in [9], in assay [10], in [11] and in assay [12] was inactive. The compound was called inactive in assay [13], in assay [14], in assay [15], in [16] and in assay [17].

As to `CC(C)(C)c1ccccc1OP(=O)(Oc1ccccc1)Oc1ccccc1`, the call in assay [7], in [9], in assay [10], in [11], in assay [12] and in assay [14] was inactive. For the same compound, the compound was classed as inactive in assay [15] and in assay [17]. For the same compound, the AC50 in [8] was 10 µM (active); in assay [13], 4.35 µM (active); in assay [16], 1.98 µM (active).

As for `O=P(Oc1ccccc1)(Oc1ccccc1)Oc1ccccc1`, the outcome in assay [7], in assay [9], in assay [10], in assay [11], in assay [12] and in assay [13] was inactive. Besides, the outcome in [14], in assay [15], in [16] and in assay [17] was inactive. The AC50 in assay [8] was 11 µM (active).

As to `OCC(F)(F)OC(F)(F)C(F)(F)OC(F)(F)C(F)(F)OC(F)(F)CO`, the AC50 in assay [1] is 5.2 µM (active); in [3], 24.7 µM (active); in assay [4] it was 30 µM (active); in [6], 4.54 µM (active). For the same compound, the outcome is “inactive” in assay [1]; “inactive” in assay [2]; “inactive” in assay [3]; “inactive” in [5]; “inactive” in assay [6]; “inactive” in the assay with CD69, CD69 (gene 969).

`O=S(=O)(F)C(F)(F)C(F)(F)C(F)(F)C(F)(F)C(F)(F)C(F)(F)C(F)(F)C(F)(F)F`: the result in [1], in [2], in assay [3], in [4], in assay [5] and in [6] was inactive. Besides, the result with CD69, CD69 (gene 969) was inactive.

For the compound `CC(O)C(F)(F)C(F)(F)F` (stereo not drawn), the result in assay [1], in assay [2], in assay [3], in assay [4], in [5] and in assay [6] was inactive. Also, in the assay with CD69, CD69 (gene 969), the outcome was inactive.

For `COP(=O)(CCC(=O)NCO)OC`, the result in assay [6] was inactive. Further, in the assay with CD69, CD69 (gene 969), the AC50 was 0.15 µM (active) and the outcome was inactive.

Consider `FC(F)(F)C(F)(C(F)(F)F)C(F)(F)C(F)(F)CC1CO1` (stereo not drawn), for which the outcome in assay [1], in assay [2], in assay [3], in [4], in [5] and in [6] was inactive. The outcome with CD69, CD69 (gene 969) was inactive.

As for `O=C(O)C(F)(F)C(F)(F)C(=O)O`, the outcome in assay [1], in [2], in assay [3], in assay [4], in assay [5] and in [6] was inactive. Besides, in the assay with CD69, CD69 (gene 969), the outcome was inactive.

With `O=S1(=O)OCC2C(CO1)C1(Cl)C(Cl)=C(Cl)C2(Cl)C1(Cl)Cl` (stereo not drawn), the call in assay [7], in assay [8], in assay [9], in assay [10], in assay [11] and in assay [12] was inactive. In addition, the compound was called inactive in assay [14], in assay [15], in [16] and in [17]. Besides, the AC50 in assay [13] was 0.403 µM (active).

In the case of `Cc1ccc(N)cc1N`, the result in assay [18] and in assay [19] was inactive.

Take `NC(=O)C(F)(F)C(F)(F)F`: the result in [1], in assay [2], in assay [3], in assay [4], in assay [5] and in assay [6] was inactive. In addition, the outcome with CD69, CD69 (gene 969) was inactive.
